# Measured values as given in PubChem BioAssay AID411 (National Center for Advancing Translational Sciences (NCATS), 2006).
# Screen size: about 72,000 compounds; about 1,600 (2.2%) were called active. Entries that show only a call come without a potency. This excerpt belongs to a sample that is enriched for actives. Unmarked numbers belong to inactive results. The call rests on the fitted dose curve; in most records, active means well fitted inhibition curve with a large enough effect; inconclusive means small, poorly fitted or top-dose-only effect; inactive means flat fitted curve, though single readings scatter.
# Target: Luciferin 4-monooxygenase (Photinus pyralis) (UniProt P08659)
# Sequence (P08659 whole entry, looked up): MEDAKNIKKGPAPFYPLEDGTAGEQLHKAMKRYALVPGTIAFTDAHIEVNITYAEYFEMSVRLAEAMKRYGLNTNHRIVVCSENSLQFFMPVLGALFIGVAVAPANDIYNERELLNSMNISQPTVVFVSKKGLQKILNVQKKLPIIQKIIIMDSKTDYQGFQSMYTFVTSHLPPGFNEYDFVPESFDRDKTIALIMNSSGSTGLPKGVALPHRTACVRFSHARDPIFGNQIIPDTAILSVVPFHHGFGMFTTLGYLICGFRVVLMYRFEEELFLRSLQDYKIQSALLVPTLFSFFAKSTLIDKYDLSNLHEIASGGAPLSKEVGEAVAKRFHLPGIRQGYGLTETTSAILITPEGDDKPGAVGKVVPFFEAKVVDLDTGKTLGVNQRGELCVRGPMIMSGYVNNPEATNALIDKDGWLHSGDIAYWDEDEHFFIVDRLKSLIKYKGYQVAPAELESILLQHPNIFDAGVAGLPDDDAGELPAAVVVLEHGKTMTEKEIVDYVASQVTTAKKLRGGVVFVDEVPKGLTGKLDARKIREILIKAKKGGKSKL
# Test: qHTS Assay for Inhibitors of Firefly Luciferase; further: nearly all actives have a fitted effect of over 40% in size
# Conditions: purified firefly luciferase, luminescence, 8 min; series mostly up to 57.1 µM
# Outline: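 Firefly luciferase (PKLight detection mix) with 10 uM ATP in pH 7.2 imidazole buffer (KCl, MgCl2, Tween 20, BSA). Compounds tested across a concentration series (qHTS). Luminescence read after 8 min at ambient temperature.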
# Potency means the concentration at half of the fitted maximal effect.
SMILES,Potency,"activity change, negative = inhibition"
CC(=O)c1nc(N2C(=O)C3CC=C(C)CC3C2=O)sc1C (configuration not stated),inactive,
O=C(c1ccc(F)cc1)C1CCN(CCCCc2ccccc2)CC1,inactive,
CC[C@H](c1ccccc1)c1cc(C(C)(C)C)cc(C(C)(C)C)c1O,,2.75% [at 11.4 µM]
CCCCN(C)C(=O)C1CCN(Cc2ccccn2)CC1,inactive,
N#CC1=C(N)Oc2cc(O)ccc2C1C1CCCCC1 (configuration not stated),inactive,
CCc1cc2c(=O)c(-c3ccon3)c(N)oc2cc1OC,3.98 µM (active),
CC1CCC(NS(=O)(=O)c2ccc3c(c2)n(C)c(=O)c(=O)n3C)CC1 (configuration not stated),inactive,
COCCNc1ncnc2ccc(-c3cccnc3)cc12,,-1.48% [at 2.29 µM]
Cc1nn(-c2ccccc2)c2sc(C(=O)N(Cc3ccco3)C(C)C(=O)NC(C)(C)C)cc12 (configuration not stated),inactive,
COc1ccc(OCc2cccc(C(=O)N3CCCC3)c2)cc1,25.1 µM (active),
COc1ccc(Oc2ncc3nc(-c4ccc(F)cc4)c(=O)n(C)c3n2)cc1,,0.178% [at 11.4 µM]
CCOc1ccc(-c2nnc(-c3ccco3)o2)cc1,7.94 µM (active),
Oc1ccc(-c2csc(Nc3cccnc3)n2)cc1,inactive,
CCC(CC)C(=O)Nc1cccc(C(=O)N2CCCC2)c1,inactive,
C[C@@H]1C[C@H]2[C@@H]3C[C@H](F)C4=CC(=O)C=C[C@@]4(C)[C@]3(F)[C@H](O)C[C@]2(C)[C@@]1(O)C(=O)CO,inactive,
O=C1C(c2ccccn2)=[N+]([O-])c2ccccc21,inactive,
COc1cccc(-c2nc(S(=O)(=O)c3ccccc3)c(N3CCOCC3)o2)c1,inactive,
COc1cccc(NS(=O)(=O)c2ccc3[nH]cc(C(=O)NCCCOC(C)C)c(=O)c3c2)c1,inactive,
COc1ccc(-n2ncc3c(N4CCCc5ccccc54)ncnc32)cc1,12.6 µM (active),
O=S(=O)(NCCNS(=O)(=O)c1ccccc1)c1ccccc1,inactive,
c1ccc(-n2ncc3c2ncn2c(C4CCCCC4)nnc32)cc1,inactive,
CCOc1ccc(-c2nnn(CC(=O)N3CCN(c4ccc(OC)cc4)CC3)n2)cc1OCC,inactive,

SMILES,Potency,"activity change, negative = inhibition"
Nc1nc(SCCOc2ccccc2)n[nH]1,inactive,
COc1cc(OC)c(C(=O)Nc2ccc(N(C)C)cc2)cc1OC,15.8 µM (active),
O=C(c1cc(-c2cccc(O)c2)on1)N1CCc2ccccc2C1,inactive,
COc1ccc(C(=O)Nc2nncs2)c(OC)c1,inactive,
Cc1c(O)c(Br)c(C)c(O)c1Br (tested in a mixture with another compound),,-10.4% [at 11.4 µM]
COc1cccc(OCC(=O)Nc2ccccc2C(N)=O)c1,6.31 µM (active),
Cn1c(=NC(=O)c2cnccn2)sc2ccccc21,12.6 µM (active),
COC(=O)c1sc(NC(=O)c2ccc(OC)cc2OC)nc1C,0.0794 µM (active),
COc1ccccc1CNc1ccnc(-c2c(C)noc2C)n1,,-0.167% [at 2.29 µM]
CCOC(=O)C1CCCCN1Cc1ccc(OC)c(OC)c1OC (configuration not stated),inactive,
c1ccc2[nH]c(-c3nc4ccccc4[nH]3)nc2c1,2.51 µM (active),
CCCCOc1ccc(-c2ncc(C(=O)OCC)c(N)n2)cc1,inactive,
Cc1nnc(SCC(=O)NCCOc2ccc(Cl)cc2)n1-c1ccccc1,inactive,
COC(=O)c1cc(Cl)c(NC(=O)c2ccco2)cc1OC,inactive,
CCCC(=O)Nc1ccc2c(c1)nc1n2CCSC1,inactive,
CN(C)CCCNc1c2c(c(C#N)c3nc4ccccc4n13)CCC2,inactive,
COc1ccc(-c2nn(-c3ccccc3)cc2C(=O)Nc2nc(CC(C)=O)ns2)cc1,inactive,
CCn1ccnc1C[C@@H]1COc2ccccc2O1,inactive,
C=CCSc1nc2ccccc2[nH]1,inactive,
Fc1ccc2nc(N3CCCCC3)sc2c1,25.1 µM (active),
COc1ccc(C2CC(c3ccccc3)Nc3ncnn32)cc1 (configuration not stated),inactive,
CC1CCC(NC(=O)c2ccc(N3CCCC3=O)cc2)CC1 (configuration not stated),inactive,

SMILES,Potency,"activity change, negative = inhibition"
CCOc1ccc(N=C2SC(C(=O)O)CC(=O)N2C)cc1 (configuration not stated),inactive,
CN(c1ccccc1)c1ccc(/C=c2\s/c(=C(/C#N)C(=O)C(C)(C)C)n(Cc3ccco3)c2=O)cc1,inactive,
COc1c(Br)cc2c(C)c(C(=O)N3CCOCC3)oc2c1Br,inactive,
Cn1nnc(NC(=O)CSc2ncn[nH]2)n1,inactive,
COc1ccc(-n2c(C)cc(C(=O)CSc3nnc(-c4cccs4)o3)c2C)cc1,inactive,
CCOC(=O)C1=C(C)NC(=O)N(C(C)=O)C1c1ccc(Cl)cc1 (configuration not stated),inactive,
c1ccc(Nc2nc(-c3ccncc3)cs2)nc1,7.94 µM (active),
CN1CCN(S(=O)(=O)c2ccc(NC(=O)C3CCCO3)cc2)CC1 (configuration not stated),inactive,
Cc1cccc(NC(=O)COc2ccccc2C)n1,inactive,
COc1cccc(Cn2c(=O)c(CCc3ccccc3)nc3cnc(N(C)C)nc32)c1,,0.592% [at 11.4 µM]
Cc1cnc(NC(=O)CSc2nnc(-c3ccc(Cl)cc3Cl)n2N)s1,inactive,
COc1ccc(N=Cc2c(O)[nH]c3ccccc23)cc1OC,15.8 µM (active),
CC(c1nnc(SCC(=O)Nc2sccc2C#N)n1-c1ccc(Cl)cc1)N(C)C (configuration not stated),inactive,
CC(=O)N1CCN(C(=O)c2cccc(S(=O)(=O)Nc3ccc(C)cc3)c2)CC1,inactive,
Cc1nc2cnc(N3CCN(C)CC3)nc2n(CCC#N)c1=O,,0.64% [at 11.4 µM]
C#CC(C)(C)NC(=O)CSc1nc2c(c(=O)n(C)c(=O)n2C)n1CCCC,inactive,
COC(=O)c1sc(NC(=O)c2csc3c2CCCC3)nc1C,10 µM (active),
CCCn1c(=O)c2ccccc2n2c(SCC(=O)/C(C#N)=C(\C)N)nnc12,inactive,
O=C(O)C1CCN(c2ncnc3ccc(-c4ccccc4C(F)(F)F)cc23)CC1,,0.203% [at 2.29 µM]
COC(=O)CNS(=O)(=O)c1ccc(Cc2ccc(S(=O)(=O)NCC(=O)OC)cc2)cc1,inactive,
COC(=O)c1ccc2c(=O)n(CC3CCCO3)c(=S)[nH]c2c1 (configuration not stated),inactive,
COc1cccc(-c2nc3cc(C)ccc3o2)c1,3.98 µM (active),

SMILES,Potency,"activity change, negative = inhibition"
O=C(c1cc(-c2cccs2)on1)N1CCCCC1,15.8 µM (active),
O=C(Nc1cnccn1)c1cccnc1,inactive,
CCCCc1cc(=O)oc2cc(C)cc(OCc3nn[nH]n3)c12,inactive,
O=C(Nc1ccc(NC(=O)c2cccs2)cn1)c1ccco1,5.01 µM (active),
COc1ccc(Cc2nnnn2CC(=O)O)cc1,inactive,
CCOc1ccc(C(C)C)cc1S(=O)(=O)n1nc(C)cc1C,inactive,
O=C(O)C1CC=CCC1C(=O)NCCc1ccccc1 (configuration not stated),inactive,
Cc1ccc(C(=O)COc2cccc(NC(=O)c3ccco3)c2)cc1,inactive,
CC(C)C(=O)N1CCN(c2nc(-c3ccccc3)c3c(c2C#N)CC(C)(C)OC3)CC1,inactive,
CCOC(=O)c1cc(-c2nnc(-c3cc(OC)c(OC)c(OC)c3)o2)c(C)nc1C,inactive,
Cc1ccc2oc(=O)c3cnn(CC(=O)N4CCCCCC4)c3c2c1,inactive,
CCc1nc2ccccc2n(CCOCCOCCn2c(=O)c(CC)nc3ccccc32)c1=O,inactive,
CC(C)(C)c1ccc(C(=O)CSc2ncn[nH]2)cc1,15.8 µM (active),
O=C(Nc1ccc2c(c1)OCCO2)c1ccncc1,inactive,
O=C1CCCC2=C1C(c1cccs1)n1nc(SCc3ccccc3)nc1N2 (configuration not stated),inactive,
CC(=O)c1c(C)n(-c2ccc(N(C)C)cc2)c2ccc(OCC(N)=O)cc12,inactive,
CNC(=O)c1ccc2nc(NC(C)=O)sc2c1,inactive,
Cn1c(=O)c2c(n(Cc3ccccc3)c1=O)NC(=O)C2CC(=O)N1CCc2ccccc2C1 (configuration not stated),inactive,
CCN1C(=O)c2cccc3c(N)ccc1c23,inactive,
O=c1c2c(nc3n1CCCCC3)sc1c(O)cccc12,15.8 µM (active),
COc1cccc(OC)c1C(=O)Nc1nnc(C(C)C)s1,inactive,
Cn1c(-c2ccco2)nc2cc3ccccc3cc21,0.501 µM (active),

SMILES,Potency,"activity change, negative = inhibition"
OCCCNCc1ccccn1,,3.67% [at 11.4 µM]
Cc1cc(Cl)c(S(=O)(=O)Nc2ccc3c(c2)OCCO3)cc1OCC(N)=O,inactive,
Cc1cc(N2CCCCC2)nc2ccc(Cc3ccc4nc(N5CCCCC5)cc(C)c4c3)cc12,,0.114% [at 11.4 µM]
OCCCN1c2ccccc2Nc2nnc(-c3ccccc3)cc21,3.98 µM (active),
CC(=O)/C(C)=N\O,inactive,
CN(C)c1ccc(-c2nc(NCCN3CCOCC3)c3ccccc3n2)cc1,,-10.7% [at 2.29 µM]
CCc1cccc(C)c1NC(=O)CSc1nnc(-c2ccco2)n1N,inactive,
COc1ccc(N2CCN(C(=O)CSc3ncnc4c3cnn4-c3ccc(OC)cc3)CC2)cc1,inactive,
O=S(=O)(O)c1nc2ccccc2n1Cc1ccc(Cl)cc1Cl,inactive,
CCOC(=O)c1cc2cc(-c3c(C(=O)OCC)oc4cc(O)cc(O)c4c3=O)ccc2o1,inactive,
Cc1ccsc1C(=O)OCC(=O)c1cc(C)n(CC2CCCO2)c1C (configuration not stated),1 µM (active),
COc1cc(-c2nc(-c3ccncc3)no2)cc(OC)c1OC,inactive,
O=C(NCc1ccccn1)c1cc2ccccc2oc1=O,inactive,
COc1ccc(C(=O)Nc2cccnc2)cc1C(=O)Nc1cccnc1,inactive,
O=C(c1cnn2ccccc12)N1CCc2ccccc21,12.6 µM (active),
O=C(NCCCNCc1ccccc1)c1ccc(/C=N/O)nc1,inactive,
Cc1occc1C(=O)N1CCCc2ccccc21,inactive,
Cc1cc(C)c2c(c1)cc(C)c1nnc(SCC(=O)Nc3cc(C)on3)n12,inactive,
CCOC(=O)C1C(=O)NC(N2CCN(c3ccccc3)CC2)=NC1c1ccco1 (configuration not stated),inactive,
